Data published in the antibiotic and cytotoxicity screens of Wong et al. (2023).
About 1,500 (3.8%) of roughly 39,000 compounds were called active. This excerpt belongs to a sample that is enriched for actives.

Test system: HSkMC (human skeletal muscle cells)
Assay: cytotoxicity call (relative viability < 0.9)
Settings: 10 µM

Structure (SMILES)	cytotoxicity call
Cc1cc(C)n2nc(N)nc2n1	inactive
C[C@H]1CN([C@@H](C)CO)C(=O)c2cccc(NC(=O)Nc3ccc(F)cc3)c2O[C@H]1CN(C)CC1CCCCC1	inactive
C[C@@H]1CN([C@H](C)CO)C(=O)c2cc(NC(=O)Cc3cn(C)c4ccccc34)ccc2O[C@H]1CN(C)Cc1ccc(Cl)c(Cl)c1	active
C[C@H](CO)N1C[C@H](C)[C@@H](CN(C)C(=O)Nc2ccccc2)OCCCC[C@H](C)Oc2ccc(NC(=O)Cc3ccccc3)cc2C1=O	inactive
C[C@@H]1CCCCO[C@H](CN(C)Cc2ccc(C(F)(F)F)cc2)[C@@H](C)CN([C@@H](C)CO)C(=O)c2cc(NC(=O)C3CCCCC3)ccc2O1	inactive
COc1cccc2c1C(=O)c1c(O)c3c(c(O)c1C2=O)CC(O)(C(=O)CO)CC3OC1CC(N)C(O)C(C)O1 (stereo not given) [listing 1 of 2 here]	inactive
C[C@@H]1CN([C@H](C)CO)C(=O)Cc2cc(NS(=O)(=O)c3ccc(Cl)cc3)ccc2O[C@@H]1CN(C)Cc1ccc(Oc2ccccc2)cc1	active
C[C@@H]1CN([C@@H](C)CO)C(=O)c2c(c3ccccc3n2C)-c2ccccc2CO[C@H]1CN(C)S(=O)(=O)c1cn(C)cn1	inactive
COc1ccc(NC(=O)Nc2ccc3c(c2)C(=O)N([C@@H](C)CO)C[C@H](C)[C@H](CN(C)C(=O)C2CCCCC2)OCCCC[C@H](C)O3)cc1	inactive
COC(=O)C1CCN(S(=O)(=O)c2c(C)n(C)c(=O)n(C)c2=O)CC1	inactive
COc1ccc(S(=O)(=O)Nc2ccc3c(c2)C(=O)N([C@H](C)CO)C[C@@H](C)[C@@H](CN(C)S(C)(=O)=O)O3)cc1	inactive
C[C@H](CO)N1C[C@H](C)[C@@H](CN(C)Cc2ccc(C(F)(F)F)cc2)OCCCC[C@H](C)Oc2ccc(NC(=O)Cc3ccccc3)cc2C1=O	active
O=C(O)C[C@](O)(Cc1ccc(O)cc1)C(=O)O	inactive
CC(C)NC(=O)Nc1ccc2c(c1)CC(=O)N([C@H](C)CO)C[C@H](C)[C@H](CN(C)S(=O)(=O)c1ccc(Cl)cc1)O2	inactive
C[C@H](CO)N1C[C@H](C)[C@H](CN(C)C(=O)C2CCC2)Oc2cc(C#Cc3ccncc3)ccc2S1(=O)=O	inactive
C[C@H](CO)N1C[C@H](C)[C@@H](CN(C)Cc2ccc(Oc3ccccc3)cc2)Oc2ccc(NC(=O)Nc3ccc(F)cc3)cc2C1=O	inactive
COc1ccc(C#Cc2cnc3c(c2)C(=O)N([C@H](C)CO)C[C@H](C)[C@@H](CN(C)C(=O)CC2CC2)O3)cc1	inactive
C[C@@H]1CCCCO[C@@H](CN(C)C(=O)Nc2ccc(C(F)(F)F)cc2)[C@@H](C)CN([C@H](C)CO)C(=O)c2cc(NC(=O)Nc3cccc4ccccc34)ccc2O1	inactive
c1ccc(C2C3=C(CCCC3)SC3=C2CCCC3)cc1	inactive
C[C@H]1CN([C@@H](C)CO)C(=O)Cc2cc(NS(=O)(=O)c3ccccc3)ccc2O[C@@H]1CN(C)Cc1ccc(Cl)c(Cl)c1	inactive
CC(C)(ON=C(C(=O)NC1C(=O)N2C(C(=O)[O-])=C(C[n+]3ccccc3)CSC12)c1csc(N)n1)C(=O)O (stereo not given)	inactive
Cc1ccccc1S(=O)(=O)N(C)C[C@@H]1Oc2ccc(NC(=O)Nc3cc(Cl)cc(Cl)c3)cc2CC(=O)N([C@@H](C)CO)C[C@@H]1C	active

Structure (SMILES)	cytotoxicity call
COCC(=O)N1[C@@H]2c3ccc(C4=CCCCC4)c(=O)n3C[C@@H]2[C@@H](CO)[C@@H]1C(=O)N1CCN(C)CC1	inactive
O=C(O)C1=CCCNC1	inactive
C[C@@H]1CN([C@@H](C)CO)C(=O)c2cc(NC(=O)Nc3ccc(C(F)(F)F)cc3)ccc2O[C@H]1CN(C)CC1CCCCC1	active
CCS(=O)(=O)Nc1ccc2c(c1)/C(=C(/Nc1ccc(CN3CCCCC3)cc1)c1ccccc1)C(=O)N2	active
C[C@H]1CCCCO[C@H](CN(C)C(=O)Nc2ccc(F)cc2)[C@@H](C)CN([C@@H](C)CO)C(=O)c2cc(NC(=O)CCC(F)(F)F)ccc2O1	inactive
C[C@@H]1CN([C@@H](C)CO)C(=O)c2cccc(NC(=O)c3ccc(-c4nccs4)cc3)c2O[C@H]1CN(C)Cc1ccc(C(F)(F)F)cc1	inactive
C[C@@H]1CN([C@H](C)CO)C(=O)c2cc(NS(=O)(=O)c3ccc(Cl)cc3)ccc2O[C@H]1CN(C)Cc1ccc(C(F)(F)F)cc1	inactive
Oc1ccc(Cl)c2cccnc12 [listing 2 of 2 here]	inactive
Cc1ccc(S(=O)(=O)Nc2ccc3c(c2)C(=O)N([C@H](C)CO)C[C@H](C)[C@@H](CN(C)Cc2ccc(C(F)(F)F)cc2)O3)cc1	inactive
O=C(O)c1cc(O)c(O)c(O)c1 [listing 1 of 2 here]	inactive
COc1ccc(CN(C)C[C@H]2Oc3ccc(NC(=O)Nc4ccc(C(F)(F)F)cc4)cc3CC(=O)N([C@H](C)CO)C[C@H]2C)cc1	active
COc1ccccc1C#Cc1cnc2c(c1)C(=O)N([C@H](C)CO)C[C@@H](C)[C@@H](CN(C)S(=O)(=O)c1cn(C)cn1)O2	inactive
O=C(O)c1cc(O)c(O)c(O)c1 [listing 2 of 2 here]	active
CO[C@H]1CN(C)C(=O)c2ccc(NC(=O)C3CCOCC3)cc2OC[C@H](C)N(Cc2cccnc2)C[C@@H]1C	inactive
COCC(=O)Nc1ccc2c(c1)OC[C@@H](C)N(C(=O)c1ccccc1F)C[C@@H](C)[C@@H](OC)CN(C)C2=O	inactive
CCC(=O)OC1(C(=O)CCl)C(C)CC2C3CCC4=CC(=O)C=CC4(C)C3(F)C(O)CC21C (stereo not given)	inactive
O=C(N/N=C/[C@H](O)[C@@H](O)[C@H](O)[C@H](O)CO[C@H]1O[C@H](CO)[C@H](O)[C@H](O)[C@H]1O)c1ccccn1	inactive
C[C@@H]1CN([C@H](C)CO)C(=O)c2cccc(NC(=O)Nc3ccc(F)cc3)c2O[C@@H]1CN(C)Cc1ccc(-c2ccccc2)cc1	inactive
C[C@@H]1CCCCO[C@H](CN(C)Cc2ccc(Cl)c(Cl)c2)[C@H](C)CN([C@@H](C)CO)C(=O)c2cc(NS(=O)(=O)c3ccc(Cl)cc3)ccc2O1	inactive
C[C@@H]1CN([C@@H](C)CO)C(=O)c2cc(NC(=O)Nc3ccc(F)cc3)ccc2O[C@@H](C)CCCCO[C@H]1CN(C)C(=O)Cc1ccccc1	inactive
C[C@@H]1CCCCO[C@H](CN(C)C(=O)Nc2cccc3ccccc23)[C@H](C)CN([C@H](C)CO)C(=O)c2cc(NS(=O)(=O)c3cccs3)ccc2O1	active
Cc1ccc(S(=O)(=O)N(C)C[C@@H]2OCCCC[C@H](C)Oc3ccc(NS(=O)(=O)c4ccc(Cl)cc4)cc3C(=O)N([C@@H](C)CO)C[C@H]2C)cc1	inactive

Structure (SMILES)	cytotoxicity call
COc1ccccc1C#Cc1ccc2c(c1)O[C@@H](CN(C)Cc1cccnc1)[C@@H](C)CN([C@H](C)CO)S2(=O)=O	inactive
C[C@@H]1CN([C@H](C)CO)S(=O)(=O)c2ccc(C3=CCCC3)cc2O[C@H]1CN(C)S(=O)(=O)c1cn(C)cn1	inactive
CCOc1cc2ncc(C#N)c(Nc3ccc(OCc4ccccn4)c(Cl)c3)c2cc1NC(=O)/C=C/[C@H]1CCCN1C	inactive
COc1cccc2c1C(=O)c1c(O)c3c(c(O)c1C2=O)CC(O)(C(=O)CO)CC3OC1CC(N)C(O)C(C)O1 (stereo not given) [listing 2 of 2 here]	active
C[C@@H]1CN([C@@H](C)CO)C(=O)Cc2cc(NC(=O)Nc3ccc(C(F)(F)F)cc3)ccc2O[C@@H]1CN(C)Cc1ccc(C(F)(F)F)cc1	active
COC1=C(OC)C(=O)C(CCCCCCCCCCO)=C(C)C1=O	active
C[C@H]1CN([C@@H](C)CO)C(=O)Cc2cc(NC(=O)C3CCCCC3)ccc2O[C@H]1CN(C)C(=O)Nc1ccc(C(F)(F)F)cc1	inactive
C[C@@H]1CN([C@@H](C)CO)S(=O)(=O)c2ccc(C#CCN(C)C)cc2O[C@@H]1CN(C)Cc1ccccc1F	inactive
C[C@H](CO)N1C[C@H](C)[C@@H](CN(C)C(=O)NC2CCCCC2)Oc2ccc(NC(=O)Nc3cccc4ccccc34)cc2C1=O	inactive
Cn1cnc(CCNC(=O)C[C@@H]2CC[C@H]3[C@@H](COC[C@@H](O)CN3C(=O)Nc3ccc(Cl)cc3)O2)c1	inactive
COc1cccc(C#Cc2ccc3c(c2)O[C@@H](CN(C)C(=O)c2ccccn2)[C@H](C)CN([C@H](C)CO)S3(=O)=O)c1	inactive
CC(=O)OC1C(=O)C2(C)C(O)CC3OCC3(OC(C)=O)C2C(OC(=O)c2ccccc2)C2(O)CC(OC(=O)C(O)C(NC(=O)c3ccccc3)c3ccccc3)C(C)=C1C2(C)C (stereo not given)	inactive
C[C@@H]1CCCCO[C@H](CN(C)C(=O)Cc2ccccc2)[C@H](C)CN([C@@H](C)CO)C(=O)c2cc(NC(=O)Nc3ccc(C(F)(F)F)cc3)ccc2O1	active
C[C@H]1CCCCO[C@H](CN(C)Cc2ccc3c(c2)OCO3)[C@@H](C)CN([C@@H](C)CO)C(=O)c2cc(NC(=O)Nc3cccc4ccccc34)ccc2O1	inactive
Oc1ccc(Cl)c2cccnc12 [listing 1 of 2 here]	active
CO[C@H]1O[C@@H](COC(C)=O)[C@@H](OC(C)=O)C(C#N)(C#N)[C@@H]1OC(C)=O	inactive
COc1ccc(S(=O)(=O)Nc2ccc3c(c2)C(=O)N([C@H](C)CO)C[C@H](C)[C@H](CN(C)Cc2ccc(Cl)c(Cl)c2)OCCCC[C@H](C)O3)cc1	active
COc1ccc(CN(C)C[C@@H]2Oc3ccc(NC(=O)C4CC4)cc3CC(=O)N([C@@H](C)CO)C[C@@H]2C)cc1	inactive
O=C(NCc1nc2ccccc2[nH]1)C1=C[C@@H](c2ccc(Br)cc2)C[C@@H](OCc2ccc(CO)cc2)O1	inactive
C[C@H]1CN([C@@H](C)CO)C(=O)Cc2cc(NC(=O)Cc3ccccc3)ccc2O[C@H]1CN(C)S(=O)(=O)c1ccccc1	inactive
C[C@@H]1CN([C@@H](C)CO)C(=O)Cc2cc(NC(=O)Nc3cccc4ccccc34)ccc2O[C@@H]1CN(C)Cc1ccncc1	inactive
